Assay results as given in PubChem BioAssay (NCI).
About 83,000 compounds went through this panel and 20% of them were active in at least one assay; those are over-represented in the sample as a whole.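 Single-concentration screen, 48 h exposure, 96-well plates. Endpoint: percent growth. Below 10 = active.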 Unmarked numbers belong to inactive results. Active and inactive are the calls of the source.

How the values were obtained:
Assay in all cases: NCI-60 one-dose screen, 48 h (100 = growth as untreated, 0 = no growth, -100 = all killed)
[1] = test system: NCI-H226 lung; conditions: 10 µM
[2] = test system: NCI-H322M lung; conditions: 10 µM
[3] = test system: HOP-62 NSCLC; conditions: 10 µM
[4] = test system: NCI-H460 lung; conditions: 10 µM
[5] = test system: NCI-H522 lung; conditions: 10 µM
[6] = test system: A549/ATCC NSCLC; conditions: 10 µM
[7] = test system: DU-145 prostate; conditions: 10 µM
[8] = test system: K-562 leukemia; conditions: 10 µM
[9] = test system: SF-539 CNS; conditions: 10 µM
[10] = test system: M14 melanoma; conditions: 10 µM
[11] = test system: HCT-15 colon; conditions: 10 µM
[12] = test system: HT29 colon; conditions: 10 µM
[13] = test system: SNB-75 CNS; conditions: 10 µM
[14] = test system: SNB-19 CNS; conditions: 10 µM
[15] = test system: U251 CNS; conditions: 10 µM
[16] = test system: MOLT-4 leukemia; conditions: 10 µM
[17] = test system: SR leukemia; conditions: 10 µM
[18] = test system: RPMI-8226 leukemia; conditions: 10 µM
[19] = test system: SK-OV-3 ovarian; conditions: 10 µM
[20] = test system: MDA-MB-468 breast; conditions: 10 µM unless noted

SMILES	growth [1]	growth [2]	growth [3]	growth [4]	growth [5]	growth [6]	growth [7]	growth [8]	growth [9]	growth [10]	growth [11]	growth [12]	growth [13]	growth [14]	growth [15]	growth [16]	growth [17]	growth [18]	growth [19]	growth [20]
Cn1cc(-c2cc(N)n3nc(-c4cn(C)c5ccccc45)cc3n2)c2cc(F)ccc21	-39.8% (active)	-19.1% (active)	-64.6% (active)	-61.6% (active)	-66.3% (active)	-23.5% (active)	-2.27% (active)	0.146% (active)	-81.6% (active)	-83.6% (active)	-80.2% (active)	-72.2% (active)	-67% (active)	-6.35% (active)	-77% (active)	-14.4% (active)	9.63% (active)	-13.3% (active)	-77.7% (active)	-36.3% (active)
COc1ccc2[nH]cc(-c3nc(N)nnc3-c3cn(C)c4ncc(Br)cc34)c2c1	8.48% (active)	35%	26.5%	1.08% (active)	-55.1% (active)	17.7%	11.1%	3% (active)	-3.25% (active)	6.91% (active)	12.3%	-27.1% (active)	23.4%	30%	5.39% (active)	2.27% (active)	3% (active)	-16% (active)	10.7%	-8.06% (active)
O=C(c1ccccc1)c1ccc2nc(-c3ccccc3Br)[nH]c2c1	-27.8% (active)	-96.2% (active)	-46.6% (active)	-22.4% (active)	-74.9% (active)	-57.9% (active)	-76% (active)	-3.28% (active)	-96.1% (active)	-70.1% (active)	-37.7% (active)	-71.3% (active)	-41.9% (active)	4.77% (active)	-94.7% (active)	-15.3% (active)	-22.8% (active)	-17.9% (active)	24%	–
CC1[C@H]2[C@H](C[C@H]3[C@@H]4CC=C5c6sc(Nc7cccc(Cl)n7)nc6CC[C@]5(C)[C@H]4CC[C@@]32C)O[C@]12CC[C@@H](C)CO2 (some centres undefined)	81.5%	102%	116%	85.7%	65.8%	96.1%	99.1%	54.5%	110%	77.4%	73.9%	100%	127%	96.6%	92.2%	79.8%	65.3%	56.5%	108%	93.6%
C#C[C@]1(O)CC[C@H]2[C@@H]3CC=C4c5sc(Nc6ccc(C(F)(F)F)cn6)nc5CC[C@]4(C)[C@H]3CC[C@@]21C	16.2%	13.7%	10.9%	-35.8% (active)	-51.1% (active)	7.15% (active)	8.36% (active)	7.48% (active)	-45.3% (active)	-21.4% (active)	-34.8% (active)	-31.8% (active)	28.5%	8.33% (active)	-82.9% (active)	-8.2% (active)	1.07% (active)	-6.6% (active)	-4.49% (active)	4.25% (active)
Cn1cc(-c2cc3nc(-c4c[nH]c5ccccc45)cc(N)n3n2)c2cc(Cl)ccc21	-30.4% (active)	-98.8% (active)	-86.4% (active)	-58.2% (active)	-72.1% (active)	-84.6% (active)	-92.6% (active)	0.698% (active)	-92.5% (active)	-89.3% (active)	-84% (active)	-69.3% (active)	-65.9% (active)	-78.2% (active)	-91.8% (active)	-48.8% (active)	-8.96% (active)	-25.5% (active)	-94.7% (active)	-85.9% (active)
Cn1cc(-c2nnc(N)nc2-c2c[nH]c3ccc(F)cc23)c2cc(Br)cnc21	89.3%	79.1%	56.8%	39.7%	23.8%	66.2%	89.4%	42.8%	64.5%	77.4%	59.8%	71.6%	59.1%	58.3%	57.1%	4.34% (active)	9.16% (active)	59.1%	98.8%	13.8%
